Each structure is given as a SMILES string. Hit rate of the full screen: of about 13,000 compounds, about 3,200 (25%) showed an effect of 50% or more. This is one part of the list.

This experiment deals with P. falciparum stage V gametocytes. Further details: BacTiter-Glo ATP luminescence viability of purified stage V gametocytes in 384-well plates, per cent inhibition versus DMSO. The following applies: 48 h, 5 µM; inhibitor.
Regarding `CC(C)CCN(Cc1cncn1Cc1cccc(C(F)(F)F)c1)C(=O)c1ccccc1C#N` [TCMDC-132457], the “% Inhibition” value was 14.87%.
The value for `Cc1ccc(O)cc1Nc1ccnc2cc(-c3csc(CNCCN4CCOCC4)n3)ccc12` [TCMDC-138457] was 16.99%.
The value for `COc1ccccc1C1CCN(CCCCNC(=O)c2ccc(NC(=O)c3ccc(Cl)cc3)cc2)CC1` [TCMDC-138239] was 21.16%; that for `C=C[C@H]1CN2CC[C@H]1C[C@H]2[C@H](O)c1cc(/C=C/c2ccc(F)cc2)nc2ccc(OC)cc12` [TCMDC-141366] was -44.1%; that for `CC(C)c1ccc(NC(=O)NC2CCN(CCCCCNC(=O)/C=C/c3ccc(Cl)c(Cl)c3)CC2)cc1` [TCMDC-139389] was -3.81%.
For `CCc1c(CCNCCCCCCNCCc2ccc(OC)cc2)ccc(OC)c1OC` [TCMDC-132050], the “% Inhibition” value was 110.1%.
The value for `COc1cc(CNCCCCCCNCc2cc(OC)cc3ccccc23)c2ccccc2c1` [TCMDC-137823] was 16.43%; that for `CC(=NNc1nc2ccccc2s1)c1ccccn1` [TCMDC-124267] was 64.52%; that for `O=C(Cn1c(CCc2cccc(F)c2F)cc(=O)c2ccccc21)N(Cc1ccc(-c2ccc(C(F)(F)F)cc2)cc1)C1CCN(CCN2CCOCC2)CC1` [TCMDC-136026] was 47.65%.
The value for `COc1ccc(CC2(c3ccc(F)cc3)N=C(N)N(CCCc3cccnc3)C2=O)cc1` (stereo not drawn) [TCMDC-136541] was 12.34%; that for `Cc1nc(N)nc(N)c1-c1ccc2ccccc2c1` [TCMDC-137286] was -7.805%.
As to `Cc1c2ccncc2c(C)c2c1[nH]c1ccccc12` [TCMDC-125546], the “% Inhibition” value is -37.29%.
For `O=C(CNc1ccncc1)c1c[nH]c2ccccc12` [TCMDC-124024], the “% Inhibition” value was 4.031%.
On to `Cc1cc(C(=O)CN2C(=O)NC3(CCCc4ccccc43)C2=O)c(C)n1Cc1ccco1` (stereo not drawn) [TCMDC-124502], for which the “% Inhibition” value is 2.781%.
As to `Oc1c(C(Nc2nc3ccccc3s2)c2ccccc2)ccc2cccnc12` (stereo not drawn) [TCMDC-125565], the “% Inhibition” value came out at 82.54%.
For the molecule `CC(C)c1ccc(NC(=S)NN=Cc2ccccn2)cc1` [TCMDC-125520], the “% Inhibition” value amounted to 108.1%.
The value for `CC(C)(C)OC(=O)NCc1ccc(Nc2nnc(-c3ccc(OCC(=O)NCc4ccc(C(C)(C)C)cc4)c([N+](=O)[O-])c3)o2)cc1` [TCMDC-134991] was 114.3%; that for `Cc1cccc2[nH]c(-c3ccc(-c4ccc(CNCC(C)C)cc4)cc3)nc12` [TCMDC-132803] was 16.22%; that for `COc1ccc(Cn2c(=O)[nH]c3cc(C(=O)NC4CCN(Cc5ccccc5)CC4)ccc3c2=O)cc1` [TCMDC-123588] was -15.29%.
Consider `Cc1cccc(OCC(=O)Nc2cccc(NC(=O)COc3cccc(C)c3)n2)c1` [TCMDC-123837], for which the “% Inhibition” value worked out at 22.25%.
`CN1CCCC(CN2CCN(Cc3cccc(-c4ccc(-c5nc6ccc(F)cc6[nH]5)cc4)c3)CC2)C1` (centres unmarked) [TCMDC-133891]: the “% Inhibition” value worked out at 104.2%.
Consider `O=C1COc2ccc(S(=O)(=O)N3CCC[C@@H]3CCN3CCC(c4c[nH]c5cnccc45)CC3)cc2N1` [TCMDC-141172], for which the “% Inhibition” value was determined as 41.57%.
Consider `Cc1cc(N2CCCC2)nc(Nc2ccc(NC(=O)c3cccc(F)c3)cc2)n1` [TCMDC-124709], for which the “% Inhibition” value was -4.91%.
The value for `O=C(/C=C/c1ccc(Cl)c(Cl)c1)NCCCCCN1CCC(NC(=O)Nc2ccccc2F)CC1` [TCMDC-139386] was -2.666%; that for `CC(=O)Nc1ccc(C(=O)NC2CCN(c3ccnc4cc(Cl)ccc34)CC2)cc1` [TCMDC-133572] was 1.937%; that for `Cc1cccc(Nc2nccc(Nc3cccc(C(=O)NCCN4CCOCC4)c3)n2)c1` [TCMDC-124774] was -4.453%.
The value for `COc1ccc(C2CC(c3ccccc3O)=NN2C(=O)c2ccco2)cc1OC` (centres unmarked) [TCMDC-125347] was -56.68%; that for `O=C(/C=C/c1ccc(Cl)cc1)NCCCCCN1CCCN(C(=O)Nc2ccc(Cl)c(C(F)(F)F)c2)CC1` [TCMDC-136100] was -19.2%; that for `CC1CCN(CCCNc2ccc(C(=O)Nc3ccc(C(F)(F)F)cc3)cc2[N+](=O)[O-])CC1` [TCMDC-125683] was 88.85%.
Turning to `CNC(=O)c1ccc2nc(C3CC3)n(CC3CCN(S(=O)(=O)c4cccc(Cl)c4)CC3)c2c1` [TCMDC-136189], the “% Inhibition” value amounted to 88.15%.
For `CC(=O)N[C@@H]1c2cc(C(C)=O)ccc2OC(C)(C)[C@@H]1O` [TCMDC-139001], the “% Inhibition” value is listed as 15.15%.
The value for `CCOc1ccc(CCC(=O)O)cc1OCC` [TCMDC-124302] was 4.043%; that for `CC(C)(C)OC(=O)c1c(NC(=O)/C=C/c2ccc(O)c(O)c2)sc2c1CCCC2` [TCMDC-131558] was -45.09%; that for `CN1CCN(CC(=O)Nc2cccc(-c3ccc(-c4nc5cc(C(F)(F)F)ccc5[nH]4)s3)c2)CC1` [TCMDC-136977] was -5.014%.
In the case of `COc1cccc(CN2Cc3ccccc3OC3(CCN(Cc4c[nH]c5cnccc45)CC3)C2)c1` [TCMDC-133378], the “% Inhibition” value is reported as 19.44%.
